Source: PubChem BioAssay AID1347076 (National Center for Advancing Translational Sciences (NCATS), 2019)
The campaign covered roughly 400,000 compounds. About 13,000 (3.2%) were called active. About 18% were inconclusive and are not listed. Many of the other results were omitted from the sample, so actives are more common in it than they were. Values without a mark were called inactive. Calls come from the whole dose curve; as a rule, active = well fitted cell-killing curve with a large enough effect; inconclusive = small, poorly fitted or top-dose-only effect, or effect the other way; inactive = flat fitted curve, though single readings scatter.

Assay: qHTS assay for MDR1-selective chemotherapeutics: Primary screen using the drug-selected MDR subline cells KB-V1; note: nearly all actives have a fitted effect of over 60% in size
Conditions: KB-V1 MDR cells viability, CellTiter-Glo, 72 h; series mostly up to 46.1 µM; activity change, negative = cytotoxicity: at the top concentration
Method in brief: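 In this primary screen, KB-V1 cells overexpressing P-gp are incubated with library compounds (lowest to highest concentration) for 72 h at 37 degrees C before a luminescent ATP viability read.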
% is set by controls: 0 for no effect and ±100 for the full control effect; potency is the fitted concentration of half-maximal effect.

Compound	activity change, negative = cytotoxicity [%]	Potency
OC(c1ccc(Cl)cc1)c1ncc(-c2ccc(Cl)cc2)[nH]1 (centres undefined)	1.01	–
COc1ccc(C(=O)/C=C/c2ccc(OC3CSC3)cc2)cc1	-14.1	–
CCc1ccc(NC(=O)CN2CCSc3ccc(S(=O)(=O)N4CCCC4)cc32)cc1	–	7.31 µM (active)
OC(Cc1ccc2ccccc2n1)c1ccc(Cl)c(Cl)c1 (centres undefined)	1.97	–
CC1Cc2ccccc2N1C(=O)CSc1nnc(-c2ccc(S(=O)(=O)N3CCCC3)cc2)n1C (centres undefined)	–	16.4 µM (active)
O=S(=O)(Nc1ccccn1)c1cccc(S(=O)(=O)c2ccc(Cl)cc2)c1	-22.4	–
COc1ccccc1N1CCN(c2ncnc3onc(-c4cccc(Cl)c4)c23)CC1	5.03	–
Cc1cc(OCCCN2CCN(Cc3ccccc3)CC2)ccc1[N+](=O)[O-]	-9.82	–
O=c1c2ccccc2nc2n1C(CSc1ccc(F)cc1)CN2 (centres undefined)	-3.49	–
CC1=C(C(=O)N2CCOCC2)CC(CC(=O)NCc2cccc3ccccc23)C(=O)N1CCC1=CCCCC1 (centres undefined)	-13.8	–
C[C@]1(C(=O)NCCc2c[nH]c3ccccc23)C=C[C@@H](Cc2ccccc2)N1C(=O)c1ccccc1	-0.929	–
O=S(=O)(c1ccc(SCc2ccccc2)nc1)N1CCCCCC1	-12.3	–
Cc1cccc(CN2CCN(C3CN(Cc4cn(Cc5ccccc5F)nn4)S(=O)(=O)C3)CC2)c1 (centres undefined)	-1.94	–
COc1ccc(C)cc1NC(=O)NCc1ccccn1	0	–
COc1cc(Br)cc2cc(S(=O)(=O)c3ccccc3)c(=O)oc12	20.1	–
Cc1cc(C(=O)Nc2nnc(C3CC3)s2)c(C)s1	-22.1	–
C=Cc1ccc(C(=O)N2CCCC(CCC(=O)N3CCN(c4ccccn4)CC3)C2)cc1 (centres undefined)	2.91	–
O=C(COc1ccccc1Cl)N1N=C(c2cccs2)CC1c1ccco1 (centres undefined)	-25.9	–
Cn1ncc([N+](=O)[O-])c1C(=O)Nc1cc(Cl)ccc1Cl	-28.7	–
Cc1ccc(NC(=O)C2CCCN2C(=O)OCc2ccccc2)cc1C (centres undefined)	-4.42	–
CC1CCCCN1Cc1c(O)ccc2c(=O)c(-c3cccc(Cl)c3)c(C(F)(F)F)oc12 (centres undefined)	10.4	–
OC(c1cc(Cl)cc(Cl)c1)c1ncc(-c2ccccc2C(F)(F)F)[nH]1 (centres undefined)	0	–

Compound	activity change, negative = cytotoxicity [%]	Potency
COc1ccc(C2=Nc3ccccc3NC(=O)C2N(C(=O)c2cc3ccccc3[nH]2)c2ccccc2)cc1 (centres undefined)	11	–
COc1cccc(CNC(=O)c2cccnc2Sc2ccc(Cl)cc2)c1	18.3	–
CCCCc1c(-c2ccc(Br)cc2)ncn1CCc1ccccc1OC	–	20.6 µM (active)
Oc1c(CN2CCN(c3ccc(F)cc3)CC2)cc(Cl)c2cccnc12	–	5.17 µM (active)
Nc1c(C(=O)Nc2ccc3c(c2)OCCO3)nnn1Cc1ccccc1	-12.8	–
CCC(O)CNc1nc(-n2nc(C)cc2C)nc2sc3c(c12)CC(C)(C)OC3 (centres undefined)	–	2.59 µM (active)
CCN1CCN(c2c(Cl)cccc2NC(=O)c2ccc(Br)o2)CC1	-4.86	–
Cc1ccc(S(=O)(=O)N2CCN(C(=O)CCC(=O)NC3CCCc4ccccc43)CC2)cc1 (centres undefined)	–	23.1 µM (active)
O[C@H]1CN(Cc2cccs2)[C@@H](c2ccc(Cl)cc2)C[C@@H]1n1cc(C2CC2)nn1	-10.1	–
CCOc1ncccc1C(=O)Nc1ccc(S(=O)(=O)Nc2nc(C)cc(C)n2)cc1	–	20.6 µM (active)
CC1(C)OC(=O)C2=C(C[C@@H](C3CC3)O[C@H]2CCc2cccc(Cl)c2)O1	-17	–
O=C(Nc1ncccc1O)c1ccc(S(=O)(=O)N2CCCC2)cc1	-28.8	–
Cn1nc(C(F)(F)F)c(C(=O)Nc2cccc(C(F)(F)F)c2)c1SCc1ccc(Cl)cc1	–	18.4 µM (active)
Cc1ccc(-c2nnc3ccc(SCC(N)=O)nn23)cc1	-16.7	–
CCOC(=O)Nc1ccc(NC(=O)OCC)cc1	0.438	–
CCN(CC(=O)Nc1ccc(OC)cc1)C(=O)c1ccc(=O)n(Cc2ccccc2)n1	–	18.4 µM (active)
O=C(OCc1ccccc1)N1CCC2CC1c1cc(N3CCN(S(=O)(=O)c4cc(Cl)cc(Cl)c4)CC3)ccc12 (centres undefined)	-9.13	–
CCOC(=O)/C(=C\c1ccc([N+](=O)[O-])cc1)C(=O)c1cc(C(C)=O)c(Nc2ccccc2)s1	–	8.2 µM (active)
CCOc1ccccc1NC(=O)Cn1nnc(C(=O)Nc2ccc(C)c(C)c2)c1N	13	–
COC(=O)C(Cc1c[nH]c2ccccc12)NC(=O)CCNC(=O)c1ccco1 (centres undefined)	27.7	–
CCOC(=O)C1(CCOC)CCN(Cc2ccc(C(=O)OC)cc2)CC1	3.28	–
O=C(NCc1ccccc1)C(=O)NCC(c1ccco1)S(=O)(=O)c1ccc(Cl)cc1 (centres undefined)	-23.4	–

Compound	activity change, negative = cytotoxicity [%]	Potency
COc1ccc(OCCCn2c(C)nc3cc(C)c(C)cc32)cc1	-11.1	–
COc1ccc(C2NC(=O)c3ccccc3N2)cc1 (centres undefined)	0	–
FC(F)(F)c1cccc(NC(=S)Nc2cccc(Cl)c2)c1	-18.3	–
COc1cc(C2CC(=O)Oc3cc(OC)c(OC)c(OC)c32)cc(OC)c1OC (centres undefined)	-0.0159	–
COc1ccc(CC(=O)Nc2c3c(nn2-c2cccc(Cl)c2)CS(=O)C3)cc1 (centres undefined)	-4.66	–
CCCNC(=O)C[C@@H]1CC[C@@H]2[C@H](COC[C@H](O)CN2C(=O)c2cc(Cl)cc(Cl)c2)O1	-2.38	–
O=C(NCC(F)(F)F)c1ccc(S(=O)(=O)NCCc2ccc3c(c2)OCCO3)cc1	-0.75	–
CC(C)(C)c1ccc(C(=O)NCCC(=O)NCc2ccco2)cc1	-16.8	–
CCOc1ccccc1NC(=S)C(=C([O-])c1ccc2c(c1)OCCO2)[n+]1ccc(CC)cc1	-25.9	–
CCCC(=O)Nc1ccc(Cl)c(NC(=O)c2ccc(Br)o2)c1	–	20.6 µM (active)
Cc1cccc(N2CCN(Cc3c(C)n(C)n(-c4ccccc4)c3=O)CC2)c1C	–	18.4 µM (active)
Cc1cccc(N=C2NC(=O)/C(=C/c3cn(C)c4ccccc34)S2)c1	–	14.6 µM (active)
CCC(C)N(c1ccc(/C=C/c2ccnc3ccccc23)cc1)C(C)CC (centres undefined)	-1.86	–
CCOC(=O)C1=CCC2C(=O)N(Cc3ccccc3)C(=O)C12 (centres undefined)	11.2	–
O=C(Nc1cc(Br)ccc1F)c1nc[nH]c1C(=O)NCc1ccccc1	-9.49	–
O=c1[nH]c(N2CCN(Cc3ccc4c(c3)OCO4)CC2)nc2c1CCCC2	0.611	–
COc1cccc(Cn2c(SCc3ccc(C(=O)N4CCC(C)CC4)cc3)nc3ccncc32)c1	9.9	–
OC[C@@H]1CN(Cc2ccc3c(c2)OCO3)C[C@H](n2cnc3c(NCc4ccco4)ncnc32)O1	0.266	–
CN1CCN(S(=O)(=O)c2cccc(C(=O)N3CCc4ccccc43)c2)CC1	-7.71	–
COc1cccc(OCCn2c(-c3ccc(Br)cc3)nc3ccccc3c2=O)c1	3.93	–
